# Assay results taken from PMC7862700, “An all-to-all approach to the identification of sequence-specific readers for epigenetic DNA modifications on cytosine”.
# How the values were obtained:
# Assay in all cases: DAPPL (digital affinity profiling via proximity ligation, sequencing); 10 mM Tris-HCl pH 7.5, 50 mM NaCl, 1 mM DTT, 4% glycerol, room temperature, 30 min; GST-TFs on glutathione beads, 16-mer random dsDNA library, 0.1% formaldehyde crosslink after washing; high values mean tight binding
# Conditions in all cases: protein: recombinant; tags: N-terminal GST; dsDNA, one strand shown
# [1] = target: T1, ELK3 (Homo sapiens, UniProt P41970 1-407)
# T1 sequence: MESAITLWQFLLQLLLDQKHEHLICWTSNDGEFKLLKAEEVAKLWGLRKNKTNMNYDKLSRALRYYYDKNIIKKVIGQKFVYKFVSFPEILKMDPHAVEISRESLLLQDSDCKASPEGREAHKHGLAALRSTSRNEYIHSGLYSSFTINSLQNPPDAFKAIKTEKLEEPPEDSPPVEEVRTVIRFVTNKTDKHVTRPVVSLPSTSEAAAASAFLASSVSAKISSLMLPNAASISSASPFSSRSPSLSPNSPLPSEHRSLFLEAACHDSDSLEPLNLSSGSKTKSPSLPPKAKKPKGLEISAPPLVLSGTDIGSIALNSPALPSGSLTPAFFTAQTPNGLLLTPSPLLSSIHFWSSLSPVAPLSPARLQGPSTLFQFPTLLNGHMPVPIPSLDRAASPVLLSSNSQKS
# Outline: (§1)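 Yeast served to express human transcription factors as GST fusions, which were then captured on glutathione beads and labelled with DNA barcodes. Pooled with a tag-only sample, they were incubated with 200 nmole of a 16-mer random double-stranded DNA library for 30 min at room temperature in Tris/NaCl/DTT/glycerol buffer, washed, crosslinked with 0.1% formaldehyde, ligated by proximity, amplified by PCR and sequenced. Dividing each hexamer's read frequency for a factor by its frequency for the tag-only sample gives the binding signal.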
# [2] = target: T2, ELK4 (Homo sapiens, UniProt P28324-2 1-405)
# T2 sequence: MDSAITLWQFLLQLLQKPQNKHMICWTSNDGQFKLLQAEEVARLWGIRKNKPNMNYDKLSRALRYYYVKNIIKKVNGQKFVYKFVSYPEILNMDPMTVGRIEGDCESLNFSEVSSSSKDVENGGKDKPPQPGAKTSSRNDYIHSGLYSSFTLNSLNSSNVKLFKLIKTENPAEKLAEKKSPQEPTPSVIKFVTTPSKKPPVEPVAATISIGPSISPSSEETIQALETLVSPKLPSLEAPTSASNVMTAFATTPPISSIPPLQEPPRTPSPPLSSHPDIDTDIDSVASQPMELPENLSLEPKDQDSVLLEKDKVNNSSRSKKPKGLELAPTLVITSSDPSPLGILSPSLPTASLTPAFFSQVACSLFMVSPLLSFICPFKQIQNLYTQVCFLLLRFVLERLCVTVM
# Outline: as §1
# [3] = target: ETV1 (Homo sapiens, UniProt P50549 1-477)
# ETV1, sequence (P50549 whole entry): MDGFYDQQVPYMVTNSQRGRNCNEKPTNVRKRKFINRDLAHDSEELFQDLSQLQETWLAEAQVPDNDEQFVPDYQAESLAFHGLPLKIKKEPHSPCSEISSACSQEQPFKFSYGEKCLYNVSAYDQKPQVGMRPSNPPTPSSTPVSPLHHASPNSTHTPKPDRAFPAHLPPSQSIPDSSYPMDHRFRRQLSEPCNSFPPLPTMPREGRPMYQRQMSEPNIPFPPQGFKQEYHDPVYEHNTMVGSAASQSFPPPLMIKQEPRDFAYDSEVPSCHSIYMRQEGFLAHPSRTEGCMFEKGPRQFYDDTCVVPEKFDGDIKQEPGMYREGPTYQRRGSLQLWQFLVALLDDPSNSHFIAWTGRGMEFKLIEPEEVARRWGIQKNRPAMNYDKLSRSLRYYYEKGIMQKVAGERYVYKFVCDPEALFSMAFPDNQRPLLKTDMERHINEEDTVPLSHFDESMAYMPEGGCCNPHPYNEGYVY
# Outline: as §1
# [4] = target: T3, ETV3L (Homo sapiens, UniProt Q6ZN32 1-361)
# T3 sequence: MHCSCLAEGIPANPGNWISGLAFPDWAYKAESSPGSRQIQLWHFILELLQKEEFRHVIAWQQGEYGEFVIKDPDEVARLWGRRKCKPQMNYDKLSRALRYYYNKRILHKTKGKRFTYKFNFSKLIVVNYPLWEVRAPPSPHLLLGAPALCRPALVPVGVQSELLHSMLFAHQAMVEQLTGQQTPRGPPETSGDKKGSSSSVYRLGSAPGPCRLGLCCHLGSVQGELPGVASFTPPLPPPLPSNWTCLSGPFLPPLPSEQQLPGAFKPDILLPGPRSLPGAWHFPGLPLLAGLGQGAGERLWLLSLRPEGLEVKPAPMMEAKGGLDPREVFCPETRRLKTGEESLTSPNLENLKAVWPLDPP
# Outline: as §1
# [5] = target: T4, ETV7 (Homo sapiens, UniProt Q9Y603 1-341)
# T4 sequence: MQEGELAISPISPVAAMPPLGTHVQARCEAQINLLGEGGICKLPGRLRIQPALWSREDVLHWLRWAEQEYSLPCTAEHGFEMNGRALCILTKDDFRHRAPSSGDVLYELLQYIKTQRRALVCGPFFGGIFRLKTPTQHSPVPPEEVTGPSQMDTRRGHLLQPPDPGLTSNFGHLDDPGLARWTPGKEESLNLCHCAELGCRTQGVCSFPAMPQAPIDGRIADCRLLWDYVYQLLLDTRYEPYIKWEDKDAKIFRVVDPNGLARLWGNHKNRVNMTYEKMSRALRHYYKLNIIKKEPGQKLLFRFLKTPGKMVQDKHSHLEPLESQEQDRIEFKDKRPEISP
# Outline: as §1
# [6] = target: ETV6 (Homo sapiens, UniProt P41212 1-452)
# ETV6, sequence (P41212 whole entry): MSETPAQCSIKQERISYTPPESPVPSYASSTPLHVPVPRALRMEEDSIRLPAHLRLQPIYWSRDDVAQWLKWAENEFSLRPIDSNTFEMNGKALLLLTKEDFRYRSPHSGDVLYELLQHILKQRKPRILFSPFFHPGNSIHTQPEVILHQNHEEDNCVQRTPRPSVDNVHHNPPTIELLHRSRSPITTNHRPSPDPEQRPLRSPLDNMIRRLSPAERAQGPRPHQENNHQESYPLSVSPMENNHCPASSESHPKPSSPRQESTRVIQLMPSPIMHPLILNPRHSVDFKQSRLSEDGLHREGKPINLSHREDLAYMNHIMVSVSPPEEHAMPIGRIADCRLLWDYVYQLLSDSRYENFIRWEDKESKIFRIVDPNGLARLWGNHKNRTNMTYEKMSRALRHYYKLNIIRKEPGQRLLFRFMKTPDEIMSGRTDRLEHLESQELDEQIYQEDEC
# Outline: as §1
sequence,measurement,setting,value
AGCGGC,binding signal,[1],"1.03 fold enrichment (6-mer frequency, TF over GST control)"
same,binding signal,[2],"1 fold enrichment (6-mer frequency, TF over GST control)"
same,binding signal,[3],"1.09 fold enrichment (6-mer frequency, TF over GST control)"
same,binding signal,[4],"1.01 fold enrichment (6-mer frequency, TF over GST control)"
same,binding signal,[5],"1.01 fold enrichment (6-mer frequency, TF over GST control)"
same,binding signal,[6],"1.15 fold enrichment (6-mer frequency, TF over GST control)"
